Compound activity from PubChem BioAssay.
This is a sample that favours compounds with a hit; in the whole collection about 10% have one here.
JMJD2A Tudor: qHTS Assay for Inhibitors of JMJD2A-Tudor Domain | Potency, µM (doses to about 114 µM), for the others: top-dose activity change, negative = inhibition, most hits filed as inhibitors | hit rate 4.4% among 390,000 | AlphaScreen JMJD2A-Tudor / H3K4me3 peptide binding; further: potency means the concentration at half of the fitted maximal effect; on the % scale 0 is the no-effect control and ±100 the full control effect; nearly all actives have a fitted effect of over 50% in size
BAZ2B block: qHTS Assay for Inhibitors of BAZ2B; Potency, µM (top dose mostly 114 µM), for the others: top-dose activity change, negative = inhibition, usual class: inhibitors; AlphaScreen BAZ2B-H3K14Ac peptide displacement; hit rate 4.4% among 360,000; AID 504333, 2011; Bromodomain adjacent to zinc finger domain protein 2B (Homo sapiens), Q9UIF8; further: potency means the concentration at half of the fitted maximal effect; on the % scale 0 is the no-effect control and ±100 the full control effect; nearly all actives have a fitted effect of over 60% in size
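BAZ2B (50 nM) with biotin-H3(5-23)K14Ac peptide (50 nM) in PBS pH 7.4, 0.01% Tween-20, preformed 30 min, then compound 30 min at room temperature; top concentration 110uM. AlphaScreen streptavidin donor/nickel chelate acceptor beads (10 ug/mL final), 20 min dark, signal read.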
CtBP-E1A inh: qHTS Assay for Inhibitors of the CtBP/E1A Interaction; CtBP / adenovirus E1A interaction (AlphaScreen); AlphaScreen GST-E1A/His-CtBP binding, 1536-well; stronger effect = lower value; activity change, % (concentration not given with the values); hit rate 0.49% among 340,000; in the data active means activity change below about -65%; inconclusive means mostly about -30% to -63%; further: on the % scale 0 is the no-effect control and ±100 the full control effect
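Steps: dispense buffer (Tris pH 8.0, NaCl 300 mM, TCEP 1 mM, BSA, Tween 20); add 5X protein mix (GST-E1A, His-CtBP, 125 nM each); pin 23 nL compound; 2 h at 37 °C, dark; add 5X beads (50 ug/mL); 1 h; read.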
Six1-Eya2 inh: qHTS Assay for Inhibitors of the Six1/Eya2 Interaction. activity change, % (test concentration not listed). AlphaScreen GST-Six1/His-Eya2 binding, biochemical; stronger effect = lower value. hit rate 0.56% among 360,000. AID 651725, 2012. Homeobox protein SIX1 (Homo sapiens) + Protein phosphatase EYA2 (Homo sapiens), …; in the data active means activity change below about -65%; inconclusive means mostly about -30% to -63%; further: on the % scale 0 is the no-effect control and ±100 the full control effect
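AlphaScreen luminescence read after one hour at 37 °C in darkness. Pin-transferred compounds met GST-Six1 and His-Eya2 protein (5X stock 250 nM/500 nM) plus glutathione donor and Ni-chelate acceptor beads (5X, 50 ug/mL).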
G9a inh: qHTS Assay for Inhibitors of Histone Lysine Methyltransferase G9a; Histone-lysine N-methyltransferase EHMT2 (Homo sapiens), Q96KQ7; G9a H3K9 monomethylation, AlphaScreen, 2 h; Potency, µM (titrated, usually from 102 µM), inactives show at the top dose activity, negative = inhibition, hits mostly inhibitors; hit rate 8.8% among 350,000; AID 504332, 2011; further: potency means the concentration at half of the fitted maximal effect; on the % scale 0 is the no-effect control and ±100 the full control effect; nearly all actives have a fitted effect of over 75% in size
Target sequence (Q96KQ7 913-1193 limits assumed): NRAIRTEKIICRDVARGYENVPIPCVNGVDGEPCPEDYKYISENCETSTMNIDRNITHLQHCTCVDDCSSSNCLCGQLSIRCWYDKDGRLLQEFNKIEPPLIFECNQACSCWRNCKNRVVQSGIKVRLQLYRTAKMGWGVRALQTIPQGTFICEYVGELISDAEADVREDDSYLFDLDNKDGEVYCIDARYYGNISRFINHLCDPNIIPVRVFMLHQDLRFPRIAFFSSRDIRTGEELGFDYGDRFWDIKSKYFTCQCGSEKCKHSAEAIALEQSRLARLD
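AlphaScreen detection with an anti-monomethyl H3K9 antibody quantified product after a 2 h room-temperature reaction containing 500 nM biotinylated H3K9 peptide, 20 µM SAM and 20 nM enzyme, which had been preincubated 15 min with compound.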
HP1b binding inh: HTS for Inhibitors of HP1-beta Chromodomain Interactions with Methylated Histone Tails. hit rate 0.56% among 390,000. Chromobox protein homolog 1 (Homo sapiens), P83916. AlphaScreen HP1-beta / biotin-H3K9me3 peptide binding. AID 540317, 2011. Potency, µM (top dose mostly 114 µM), without a hit: top-dose activity change, negative = inhibition, usual class: inhibitors; further: potency means the concentration at half of the fitted maximal effect; nearly all actives have a fitted effect of over 70% in size
Target sequence (P83916 whole entry, looked up): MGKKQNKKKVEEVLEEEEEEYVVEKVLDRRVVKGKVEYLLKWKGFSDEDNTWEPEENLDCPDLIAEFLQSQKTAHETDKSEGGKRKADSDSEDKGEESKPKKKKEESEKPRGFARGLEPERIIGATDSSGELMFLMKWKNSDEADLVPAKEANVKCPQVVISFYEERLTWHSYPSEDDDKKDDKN
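HP1-beta protein (50 nM final) preincubated 30 min at room temperature with biotinylated H3(1-18)K9me3 peptide (50 nM) in PBS pH 7.4, 0.01% Tween-20, then compound added for 30 min. AlphaScreen streptavidin donor/nickel chelate acceptor beads (10 ug/mL final), 30 min dark, luminescence read.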
* marks the source's active call; other numbers are inactive results; ? = inconclusive; . = no result given; [ ] = dose if it differs, or a comment. Unless noted, the call rests on the fitted dose curve; in most records, active means well fitted inhibition curve with a large enough effect; inconclusive means small, poorly fitted or top-dose-only effect; inactive means no such curve, though single readings can be large or run the other way.

SMILES	JMJD2A Tudor	BAZ2B block	CtBP-E1A inh	Six1-Eya2 inh	G9a inh	HP1b binding inh
Cc1cc(C)c2c(CC(=O)Nc3ccc(S(=O)(=O)Nc4nc(C)cc(C)n4)cc3)coc2c1	-35%	-32%	.	.	14µM*	20%
c1ccc(CSc2nnc(Cc3ccccc3)o2)cc1	79µM*	56%	5	47	?	46%
CC(=O)c1cccc(NC(=O)c2sc(-n3nc(C)c(Cc4ccccc4)c3C)nc2C)c1	-6%	-7%	.	.	6%[59 µM]	36%
N#CCCN(C(=O)COC(=O)CCc1ccccc1)c1ccccc1	0%	-14%	-1	-4	12%	23%[57 µM]
COc1ccccc1-n1c(CNC(=O)c2ccco2)nnc1SCC(=O)Nc1nccs1	-8%	-6%	0	5	-17%	32%
Cc1ccc(C)c(CN2C(=O)C(=O)c3ccccc32)c1	-18%	-3%	.	.	?	1%
COc1ccc(OCCCN2CCc3ccccc3C2)cc1	-22%	-7%	-23	-13	-23%	28%
O=C(NCc1ccc(/C=c2\sc3n(c2=O)CCN=3)o1)C(=O)Nc1ccccc1	.	?	.	.	50µM*	.
Cc1ccc(CNC(=O)c2ccc(-n3cnc4cccnc43)cc2)cc1	-15%	1%	.	.	11%[59 µM]	44%
CCn1c(C(=O)N2CCc3ccccc3C2)cc2oc3ccccc3c21	?	50µM*	-26	?	?	-23%
CCOC(=O)c1ccc(NC(=O)c2noc3c2CCCC3)cc1	7%	30%[57.1 µM]	.	.	-7%[59 µM]	56%
O=[N+]([O-])c1cc(Cl)ccc1NCCc1ccccn1	45µM*	10µM*	?	-28	?	?
CCc1cc2c(NCCN3CCCCC3)ncnc2s1	?	4%	1	0	50µM*	28%
CCN(Cc1ccccc1)C(=O)CCc1nc(CN2CCN(C(=O)c3ccc([N+](=O)[O-])cc3)CC2)no1	-10%	-33%	5	4	79µM*	36%
COc1cccc(NC(=O)C2CCN(c3nc4ccccc4nc3C(F)(F)F)CC2)c1	4%	4%	.	.	-1%[59 µM]	36%
O=c1oc2c3c4c(cc2s1)CCCN4CCC3	18µM*	56µM*	?	?	7.9µM*	?
CCCC(=O)Nc1ccc2c(c1)nc1n2CCN(CCOC)C1	-10%	0%	-22	13	25µM*	45%
Cc1c(Cl)cccc1NC(=O)CNC(=O)CCCc1nc2ccccc2c(=O)[nH]1	-3%	14%	-15	4	45µM*	27%
NC(c1ccccc1)c1csc(Nc2ccc(C(=O)NCCO)cc2)n1 (centres undefined)	.	.	-21	-7	.	.
Cc1ccc(S(=O)(=O)NCCc2ccc(S(N)(=O)=O)cc2)cc1	21%	2%	5	-4	14µM*	54%
C#CCOCCOCCOCCNc1nc(N2CCN(C(=O)C([C@@H](C)CC)n3cc(C(N)COC(=O)C(F)(F)F)nn3)CC2)nc(N2CCN(C(=O)[C@H](CCC(=O)O)n3cc(C(N)CC(C)C)nn3)CC2)n1 (some centres undefined)	63µM*	.	.	-5	.	42%
O=C(NCc1ccccc1)c1ccc(N2CCC3(CC2)CC(c2ccccc2)=NO3)c([N+](=O)[O-])c1	-29%	-9%	-13	-14	.	3%
Oc1cc(NCc2cccnc2)ccc1-c1nc2ccccc2o1	-1%	-2%	-13	-1	26%[12.7 µM]	39%
Cc1ccc(S(=O)(=O)NC(=O)c2cc(C)n(CCCn3ccnc3)c2C)cc1	56µM*	32µM*	-25	?	?	36%
CN(C)c1ccc(CNC(=O)C2CCN(S(=O)(=O)c3ccc4c(c3)CCCC(=O)N4)CC2)cc1	?	?	-3	-6	45µM*	3%
SMILES	JMJD2A Tudor	BAZ2B block	CtBP-E1A inh	Six1-Eya2 inh	G9a inh	HP1b binding inh
O=C(NNC(=O)c1ccccc1Br)c1ccccc1Cl	-16%	-2%	-24	3	-3%	23%
COc1ccc(-c2noc(COc3cc(C)ccc3C)n2)cc1OC	74%	88%	.	.	5%[59 µM]	39%
COc1cccc(NC(=O)CSc2nnc(COc3ccc(Cl)cc3)o2)c1	-7%	-11%	.	.	-15%[59 µM]	21%
Cc1cccc(CNC(=O)c2ccc(NC(=O)N3CC(C)Sc4ccccc43)cc2)c1 (centres undefined)	-2%	-2%	.	.	8%[59 µM]	34%
O=S1(=O)c2ccccc2N(Cc2ccc(Cl)cc2)c2ccccc21	-28%	-16%	.	.	-22%[59 µM]	50%
Oc1ccc(N=Cc2cc(Br)c(N3CCOCC3)o2)cc1	?	-38%	-3	-14	14µM*	-17%
O=S(=O)(c1ccc2ccccc2c1)n1nc(-c2ccco2)nc1NCc1ccc(F)cc1	-35%	?	.	.	18µM*	24%
CCOc1ccc(NC(=O)c2cnccn2)cc1	17%	-1%	-8	4	-3%[59 µM]	22%
CC1(O)CC(c2ccc(Cl)cc2)=NN1C(=O)c1ccc([N+](=O)[O-])cc1 (centres undefined)	-24%[11.4 µM]	14µM*	.	-19	?	?
COc1ccc(CCNC(=O)C(=O)NCC(c2ccc3c(c2)OCO3)N2CCOCC2)cc1OC (centres undefined)	-19%	-1%	.	.	2%[59 µM]	13%[57 µM]
COCc1n[nH]c(=S)n1-c1cccc2ccccc12	20µM*	0%	-1	4	16µM*	17%
CC1CCN(C(=O)CN2CCSc3ccccc32)CC1	-8%	-19%	.	.	7%[12.7 µM]	25%
CN(C)Cc1cc(C(C)(C)C)c(O)c(C(C)(C)C)c1	-18%[11.4 µM]	-9%	-3	1	50µM*	-11%
CCCc1[nH]n(-c2ccc([N+](=O)[O-])cc2)c(=O)c1C=NCCN1CCNCC1	.	-4%	.	.	-42%	.
c1ccc(-c2cc(NCCN3CCCCC3)c3ccccc3n2)cc1	-14%	-21%	-11	-8	40µM*	21%
COc1cc2nc(NC(=O)c3ccc(S(=O)(=O)N4CCCC4)cc3)sc2cc1OC	-10%	4%	.	.	-26%[59 µM]	28%
COc1ccccc1N1C(=O)N(C(C)=O)C2C1Nc1ccccc1N2C (centres undefined)	?	.	-23	-18	7.1µM*	-20%
CC1(C)CC(=O)C2=C(C1)c1c(ccc3ccccc13)NC2c1cc([N+](=O)[O-])cc([N+](=O)[O-])c1O (centres undefined)	56µM*	50µM*	-7	-6	?	?
Nc1nc(SCc2nnc(SCC(=O)O)n2-c2ccccc2)nc2sc3c(c12)CCCC3	-31%	-32%	?	?	79µM*	14%
